Results filed as inconclusive are left out. A call without a number means that no potency is given here. Activity calls are given as the source filed them. Calls follow the shape of the dose curve; as a rule, active = well fitted inhibition curve with a large enough effect; inconclusive = small, poorly fitted or top-dose-only effect; inactive = flat fitted curve, though single readings scatter.
Assay: P-glycoprotein substrates identified in KB-8-5-11 adenocarcinoma cell line, qHTS therapeutic library screen (AID 1346987); also: nearly all actives have a fitted effect of over 65% in size
Conditions: KB-8-5-11 (P-gp overexpressing) viability, CellTiter-Glo, 72 h; series mostly up to 44.5 µM
Outline: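 Steps: plate 500 KB-8-5-11 cells/well in DMEM + 10% FCS (colchicine removed); pin compounds in dose-response; incubate 72 h, 37 degree C, 5% CO2; add CellTiter-Glo, 5 min; read luminescence.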
In the case of `O=C(NCCN1CCCC1)c1cc(-c2ccc(CN3CCOCC3)cc2)nc2ccc(F)cc12`, the Potency is reported as “inactive”. For `CC(C)NC(=O)c1ccc(C#Cc2ccncc2)cn1`, the Potency was “inactive”. In the case of `CC(C)=CCC/C(C)=C/CO[C@@H]1O[C@H](CO[C@@H]2OC[C@](O)(CO)[C@H]2O)[C@@H](O)[C@H](O)[C@H]1O`, the Potency is reported as “inactive”. With `CC1=C(C(=O)OC2OC(COC3OC(CO)C(O)C(O)C3O)C(O)C(O)C2O)C(C)(C)CCC1` (stereo unspecified) the Potency was “inactive”. In the case of `CC1(C)CC[C@]2(C(=O)O[C@@H]3O[C@H](CO)[C@@H](O)[C@H](O)[C@H]3O)CC[C@]3(C)C(=CCC4[C@@]5(C)CC[C@H](O[C@@H]6O[C@H](C(=O)O)[C@@H](O[C@@H]7O[C@H](CO)[C@@H](O)[C@H](O)[C@H]7O)[C@H](O)[C@H]6O)C(C)(C)C5CC[C@]43C)C2C1` (stereo partly specified), the outcome is reported as “inactive [at 9.29 µM]”. In the case of `N#Cc1ccc(C2CCCc3cncn32)cc1` (stereo unspecified), the Potency is reported as “inactive”. With `NC(N)=NCCC[C@H](NC(=O)c1sccc1NS(=O)(=O)c1cccc2nsnc12)C(=O)O` the Potency was “inactive”. In the case of `O=C(c1c2ccccc2cc2ccccc12)N1CCC(N2CCC[C@@H](C(=O)N3CCOCC3)C2)CC1`, the Potency is reported as “inactive”. For `Cc1oc(S(=O)(=O)N2CCCCC2)cc1NC(=O)Nc1ccccc1`, the Potency was “inactive”. For `CC1=CC(=O)[C@]2(O[C@@H]3O[C@@H](C)[C@H](O)[C@@H](O)[C@H]3O)C=CO[C@@H](O[C@@H]3O[C@H](CO)[C@@H](O)[C@H](O)[C@H]3O)[C@H]12`, the Potency was “inactive”. In the case of `CC1CC(O)/C=C/C(O)/C=C\C(=O)O1` (stereo unspecified), the Potency is reported as “inactive”. In the case of `C=C1[C@H](OC(C)=O)[C@H]2[C@@H](OC(C)=O)C(C)C[C@]2(OC(C)=O)C(=O)[C@H](C)/C=C/C(C)(C)C(=O)[C@H](OC(=O)C(C)C)[C@H]1OC(C)=O` (stereo partly specified), the Potency is reported as “inactive”. In the case of `COC(=O)C[C@@H]1C(C(=O)O)=CO[C@@H](O[C@@H]2O[C@H](CO)[C@@H](O)[C@H](O)[C@H]2O)/C1=C\COC(=O)/C=C/c1ccc(O)c(OC)c1`, the Potency is reported as “inactive”. With `CC(C)C1(O)NC(=O)C(CC2(O)c3ccccc3N3C(=O)C(C)(C)NC32)n2c1nc1ccccc1c2=O` (stereo unspecified) the Potency was “inactive”. With `CC(C)=CCC/C(C)=C/CO[C@@H]1O[C@H](CO[C@@H]2O[C@@H](CO)[C@H](O)[C@H]2O)[C@@H](O)[C@H](O)[C@H]1O` the Potency was “inactive”. For `CCC12CCCN3CCc4c(n(c5ccccc45)C(O)C1)C32` (stereo unspecified), the Potency was “inactive”. In the case of `COC(=O)C1=COC(O[C@@H]2O[C@H](CO)[C@@H](O)[C@H](O)[C@H]2O)/C(=C\COC(=O)/C=C/c2ccccc2)C1CC(=O)OCCc1ccc(O)cc1` (stereo partly specified), the Potency is reported as “inactive”. For `CC1=C2CC(C)(C)CC2C(O)C2=C(C1)C(=O)OC2O` (stereo unspecified), the Potency was “inactive”. In the case of `COc1ccnc2[nH]cc(C(=O)C(=O)N3CCN(C(=O)c4ccccc4)CC3C)c12` (stereo unspecified), the Potency is reported as “inactive”. For `C=C1[C@H](OC(C)=O)[C@H]2[C@@H](OC(=O)c3ccccc3)[C@@H](C)C[C@]2(O)[C@@H](OC(C)=O)[C@H](C)/C=C/C(C)(C)C(=O)[C@H](OC(C)=O)[C@H]1OC(C)=O`, the Potency was “inactive”. With `C[C@]1(OC(=O)/C=C\c2ccc(O)cc2)C[C@@H](O)[C@]2(O)C=CO[C@@H](O[C@@H]3O[C@H](CO)[C@@H](O)[C@H](O)[C@H]3O)C12` (stereo partly specified) the Potency was “inactive”. For `COc1ccc2c(c1)N1C(=O)C[C@@]34C=CC[N@+]5([O-])CC[C@H]2[C@H](CC3)[C@@]145`, the Potency was “inactive”. In the case of `OC[C@H]1O[C@@H](OCc2ccccc2)[C@H](O[C@@H]2OC[C@@H](O)[C@H](O)[C@H]2O)[C@@H](O)[C@@H]1O`, the Potency is reported as “inactive”. With `Cc1cn(C[C@H](N)C(=O)O)c(=O)n(Cc2ccsc2C(=O)O)c1=O` the Potency was “inactive”. In the case of `C=C(C)C(O)COc1ccc(CC(=O)O)cc1` (stereo unspecified), the Potency is reported as “inactive”. For `OC[C@H]1O[C@@H](OC[C@H]2O[C@@H](OCc3ccccc3)[C@H](O)[C@@H](O)[C@@H]2O)[C@H](O)[C@@H](O)[C@@H]1O`, the Potency was “inactive”. For `C[C@@H]1CC2OC(=O)C3=C2C(CCC3O)[C@@]12C[C@@H](c1ccoc1)OC2=O` (stereo partly specified), the Potency was “inactive”. With `COc1ccnc(CCc2nc3ncccc3[nH]2)c1` the Potency was “inactive”. In the case of `O=C(O)/C=C/c1ccc(O[C@@H]2O[C@H](CO)[C@@H](O)[C@H](O)[C@H]2O)cc1`, the Potency is reported as “inactive”. In the case of `C=C(CO)C(=O)O[C@H]1C[C@@]23O[C@@H]2CC/C(=C/[C@H]2OC(=O)C(=C)[C@H]12)CO[C@H]3O`, the Potency is reported as “inactive”. In the case of `C[C@H]1CC(=O)C2=C(C1)C(O)C(O)[C@@]1(O)[C@H]2C(=O)c2cccc(O)c2[C@@H]1O` (stereo partly specified), the Potency is reported as “inactive”.

From PubChem BioAssay (NCATS)
